# Compound activity from PubChem.
# D2 ag-1 = activates the human D2 dopamine receptor. AID 624465. 360,000 compounds, 0.084% hits. activation, % (no concentration beside the values). DiscoveRx PathHunter D2 beta-arrestin, luminescence, 90 min; 100% = 57 uM dopamine signal. P14416; in the data active means activation above about 40%; inconclusive means between about 15% and that limit
# Target sequence (P14416 whole entry, looked up): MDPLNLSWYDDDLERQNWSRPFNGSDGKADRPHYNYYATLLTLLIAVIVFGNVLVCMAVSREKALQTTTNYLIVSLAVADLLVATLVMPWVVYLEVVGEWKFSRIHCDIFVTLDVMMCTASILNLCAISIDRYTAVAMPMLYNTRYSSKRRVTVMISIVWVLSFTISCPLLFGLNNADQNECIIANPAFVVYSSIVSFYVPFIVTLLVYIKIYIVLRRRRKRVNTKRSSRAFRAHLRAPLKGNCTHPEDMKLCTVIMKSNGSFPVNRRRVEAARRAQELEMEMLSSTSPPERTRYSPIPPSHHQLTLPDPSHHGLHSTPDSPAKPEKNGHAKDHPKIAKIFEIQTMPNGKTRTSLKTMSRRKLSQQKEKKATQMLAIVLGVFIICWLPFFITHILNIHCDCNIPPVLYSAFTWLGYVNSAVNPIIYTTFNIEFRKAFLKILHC
#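 DiscoveRx PathHunter D2 beta-arrestin cells (2,100/well) attached overnight, then compound-stimulated 90 min at 37 C in HBSS/10 mM HEPES/0.1% Tween-20 buffer; beta-galactosidase complementation read by luminescence after 1 h at ambient temperature. Dopamine 57 uM final (EC100) as control.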
# D2 ag-2 = activates the human D2 dopamine receptor. P14416. HEK293 T-REx D2 cells, calcium flux agonist mode. activation, % at 2 µM. 340,000 compounds, 0.53% hits. AID 485358;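 active means activation over 3 SD above normal in the single-dose calcium agonist read, cut at about 30% in these data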; further: 0% is about no effect
#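 Tetracycline-induced HEK293 T-REx cells with force-coupled D2 receptor, plated overnight at 30 C, loaded with no-wash calcium dye. After a 10 s baseline, compound was pin-added and calcium flux read kinetically for 180 s; calcium rises flagged agonists.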
# D2 antag = antagonists of human D2 dopamine receptor | P14416 | HEK293 TREx D2 cells, calcium flux, dopamine EC80 | inhibition, % at 10 µM | 340,000 compounds, 2% hits; in the data active means inhibition above about 30%; inactive means below that, where a call was filed; further: 0% is about no effect
#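 Calcium flux kinetic readout in an inducible HEK293 TREx D2 line plated overnight at 30 C. After 180 s compound exposure, an EC80 dopamine challenge follows with another 180 s kinetic read to detect antagonism.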
# D2 PAM-1 = positive allosteric modulators of human D2 dopamine receptor. DiscoveRx D2 beta-arrestin cells, luminescence, 90 min; 100% = 57 uM dopamine signal. AID 624464. 360,000 compounds, 0.23% hits. potentiation, % (no concentration beside the values); in the data active means potentiation above about 50%; inconclusive means mostly about 30% to 49%
#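 PathHunter beta-arrestin assay in DiscoveRx D2 cells. Compounds were added with an EC20 of dopamine (50 nM final) for 90 min at 37 deg C. Luminescence was read 1 h after detection reagent, with 57 uM dopamine as the EC100 control.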
# D2 PAM-2 = positive allosteric modulators of human D2 dopamine receptor; P14416; HEK293 T-REx D2, calcium flux, EC20 dopamine potentiation; potentiation, % at 10 µM; 340,000 compounds, 0.34% hits;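 active means potentiation over 3 SD above the plate norm, cut at about 30% in these data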; further: 0% is about no effect
#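 Potentiation of an EC20 dopamine calcium response measured kinetically over 180 s, after a preceding 180 s compound-only read flagging agonists. Cells: inducible Hek293 Trex D2 line, 4000/well, cultured overnight at 30 C before dye loading.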
# * hit, by the source's call; ? = inconclusive; . = no result given. Rows were chosen to be rich in hits. Some 2.4% of all compounds tested hit in one or more screens of this group.
SMILES,D2 ag-1,D2 ag-2,D2 antag,D2 PAM-1,D2 PAM-2
COc1ccc(OC)c(CCNCc2c(C(=O)O)c(C)n(Cc3ccc(F)cc3Cl)c2C)c1,.,0,.,.,-3
c1ccc2c(c1)Nc1ccccc1S2,?,2,-13,68*,4
Clc1cccc(N2Cc3cc(-c4ccccc4)ccc3-n3nncc3C2)c1,-7,.,.,-8,.
COC(=O)C1=C(c2ccc(C(C)=O)cc2)C[C@@H]2CC[C@H]1N2C,-1,0,-9,-8,-6
CCCCn1c(NC(=O)c2ccc(Br)o2)c(C(=O)OCC)c2nc3ccccc3nc21,-15,37*,-5,-14,-16
Clc1cccc(N2CCNCC2)c1,-4,1,35*,-33,-21
N#Cc1cc2c(nc1SCC(=O)Nc1ccc(C(F)(F)F)cc1)C1CCN2CC1,.,.,.,.,-7
COc1cc2c(cc1O)[C@@H]1Cc3ccc(OC)c(O)c3CN1CC2,9,-1,75*,-5,-12
CC(=O)O[C@@]12CO[C@@H]1C[C@H](OC1OCC(O)C(O)C1O)[C@@]1(C)C(=O)[C@H](O)C3=C(C)[C@@H](OC(=O)[C@H](O)[C@@H](NC(=O)c4ccccc4)c4ccccc4)C[C@@](O)([C@@H](OC(=O)c4ccccc4)C12)C3(C)C (some centres not stated),8,0,38*,5,7
Cc1cccc(CN2CCN(Cc3ccc(Cl)cc3)CC2)c1,-4,-1,4,-47,11
O=C(CCCN1CCC(n2c(=O)[nH]c3ccccc32)CC1)c1ccc(F)cc1,1,0,77*,-27,-14
CCOC(=O)C(NC(=O)CCl)(Nc1ccc(C(O)(C(=O)OCC)C(F)(F)F)cc1)C(F)(F)F (configuration not stated),-3,0,-1,-8,3
Cc1ccc2c(c1)C1CN(C)CCC1N2C(=O)/C(C#N)=C/c1ccc2c(c1)OCO2 (configuration not stated),-2,0,48*,-6,-9
CC1(C)CC(=O)CC(C)(C)N1O,-3,.,.,4,.
O=C(N/N=C/c1c(O)n(CCc2ccccc2)c(=O)[nH]c1=O)c1ccccc1,-5,0,0,-3,-20
CS(=O)(=O)Nc1ccc(Cc2noc(-c3ccc4[nH]cc(CCN)c4c3)n2)cc1,.,9,40*,.,-6
CCOC(=O)c1cnc(SCc2ccc(Cl)c(Cl)c2)nc1N1CC1,0,.,.,12,.
COc1ccc(N2CCN(CCc3ccncc3)CC2)cc1,-1,3,-22,-14,.
CC(C)CC1(CCc2ccccc2)C(=O)NC(=O)NC1=O,2,.,.,3,.
S=C(NCCc1ccccc1)N1Cc2cc(N3CCCCC3)ccc2-n2nncc2C1,-2,.,.,-5,.
CCCN1CCCC(C(=O)c2cc(C)c(OC)c(C)c2)C1 (configuration not stated),-2,1,86*,-13,-27
O=C(C[N+]12CCC(CC1)C(CO)C2)c1ccc([N+](=O)[O-])cc1 (configuration not stated),-3,1,8,2,1
C=C(C)[C@@H]1[C@H]2OC(=O)[C@H]1[C@]1(O)C[C@H]3O[C@]34C(=O)O[C@H]2[C@]14C,2,.,.,0,.
CC(C)c1ccc(OCC(=O)N2CCN(CCc3ccncc3)CC2)cc1,.,1,.,.,4
CCN(CC)c1ccc(/C=N/c2sc3c(c2C#N)C2CCN3CC2)c(O)c1,-8,34*,17,-35,9
SMILES,D2 ag-1,D2 ag-2,D2 antag,D2 PAM-1,D2 PAM-2
CN1CCN(c2c[nH]c(=O)[nH]c2=O)CC1,-1,1,36*,8,13
COc1c(C)cc(C(=O)C2CCCN(Cc3cccc(C)n3)C2)cc1C (configuration not stated),-5,38*,5,-16,-6
NC(Cc1ccc(O)cc1)C(=O)NN=Cc1ccc(N(CCCl)CCCl)cc1 (configuration not stated),6,.,.,-6,.
CNC(=S)NC1CC2CCCC(C1)N2CC(C)C (configuration not stated),0,.,.,-15,.
CC1CN=C(NCc2ccncc2)S1 (configuration not stated),-3,0,2,24,-4
Clc1ccccc1CNCCc1c[nH]c2ccccc12,0,.,.,-33,.
Cc1cccc(CN2CCN(c3ccc(Cl)cc3)CC2)c1,-6,-6,34*,-7,-18
c1ccc(-c2cc(-c3ccccc3)[n+](-c3ccccc3)c(-c3ccccc3)c2)cc1,14,.,.,23,.
COC(=O)C1=C(c2ccccc2OCc2ccccc2)C[C@@H]2CC[C@H]1N2C(=O)NC1CCN(Cc2ccccc2)CC1,5,0,59*,-24,-21
CC1CCN(CC#CCOc2ccc(Cl)cc2)CC1,-2,1,86*,-2,-24
CN1CC(C(=O)c2ccc(F)cc2)C(c2c(F)cccc2Cl)C1 (configuration not stated),-3,0,5,-24,-12
COc1ccc(C(=O)C2CCCN(CC3CCCCC3)C2)cc1OC (configuration not stated),-3,.,.,-12,.
Oc1cc2c(cc1CN1CCN(c3ccccc3)CC1)CCC2,-1,0,73*,-40,-23
COC1C(C)OC(OC2CC(C)(O)Cc3cc4c(c(O)c32)C(=O)c2c(O)cc3c(c2C4=O)OC2OC3(C)C(O)C(N(C)C)C2O)C(OC)C1(C)OC (configuration not stated),8,.,.,19,.
N#Cc1cc2c(nc1SCC(=O)Nc1ccc(OC(F)(F)F)cc1)C1CCN2CC1,.,0,.,.,-3
CN1CCN(Cc2nc3ccccc3n2C)CC1,-3,2,-3,4,3
O=C(c1ccc2c(=O)n(Cc3ccc4c(c3)OCO4)c(=S)[nH]c2c1)N1CCC2(CC1)OCCO2,-1,0,44*,-10,6
CN1C(=O)CN=C(c2ccc(Cl)cc2)c2cc(Cl)ccc21,-2,-1,34*,0,7
Nc1c(Br)cc2c3c(cccc13)-c1ccccc1-2,7,.,.,60*,.
CCOC(=O)C(NC(=O)CC)(Nc1ccc(C(O)(C(=O)OCC)C(F)(F)F)cc1C)C(F)(F)F (configuration not stated),-4,-1,34*,0,15
CCN1/C(=C\C=C\C2=[N+](CC)c3ccccc3C2(C)C)C(C)(C)c2ccccc21,-8,50*,21,-37,-17
COc1ccc2c(c1)C1OCCNC1CC2 (configuration not stated),1,.,.,-11,.
CC1(C)CSC(Nc2ccc(F)c(Cl)c2)=N1,-1,0,12,13,32*
CCc1ccccc1NC(=O)c1cccn(Cc2ccccc2F)c1=O,.,1,.,.,-1
O=C(Nc1nc(-c2ccccc2)c(-c2ccccc2)s1)c1ccc(S(=O)(=O)N(CCCl)CCCl)cc1,1,1,5,0,0
OC(CNCCc1c[nH]c2ccccc12)C(F)(F)F (configuration not stated),5,0,12,3,-4
CC(C)OP(=O)(OC(C)C)C(O)c1ccc(Br)cc1 (configuration not stated),12,-1,0,104*,-4
O=c1cc(C(F)(F)F)c2cc3c4c(c2o1)CCCN4CCC3,-1,143*,79*,9,-20
O=C1c2ccccc2C(=O)N1Cc1nc2ccccc2c(=O)n1-c1ccccn1,2,1,31*,2,5
